The results in this text go back to PubChem BioAssay (Tox21).

A short description of test [1]: qHTS assay for small molecule agonists of the p53 signaling pathway (AID 651631; calls by dose curve; also: nearly all actives have a fitted effect of over 15% in size; also: potency is read from the fitted curve at half-maximal effect). In a few lines: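 Agonist mode screen using a stably integrated beta-lactamase gene under p53 response elements in HCT-116 cells. Compound exposure lasts 16 h at 37 °C; fluorescence intensity is measured following 2 h FRET substrate loading.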
In general terms: Quantitative high-throughput screening tests each substance at several concentrations.

The nature of test [2]: qHTS assay for small molecules that induce genotoxicity in human embryonic kidney cells expressing luciferase-tagged ATAD5 (AID 651632). Also: nearly all actives have a fitted effect of over 15% in size. In a few lines: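 Increased luciferase signal from ATAD5-tagged reporter cells indicates DNA-damage-driven ATAD5 induction. HEK293T cells are treated for 16 hr at 37C before detection with Amplite.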
The nature of test [3]: qHTS assay for small molecules that induce genotoxicity in human embryonic kidney cells expressing luciferase-tagged ATAD5 - cell viability (AID 651634; calls by dose curve; also: nearly all actives have a fitted effect of over 25% in size; also: potency is read from the fitted curve at half-maximal effect). The essentials: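 Cytotoxicity counterscreen in HEK293T cells bearing an ATAD5-luciferase reporter: live-cell protease activity measured by CellTiter-Fluor fluorescence after 15.5 hr compound exposure.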
The nature of test [4]: qHTS assay for small molecule disruptors of the mitochondrial membrane potential - cell viability (AID 720634; calls by dose curve;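 also: human HepG2 liver cancer cells; nearly all actives have a fitted effect of over 20% in size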). The essentials: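 After overnight attachment at 37 C, HepG2 cells received compound or DMSO vehicle for 1 hr. Viability is then taken from ATP-driven luminescence following a 30 min room-temperature CellTiter-Glo step.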
The nature of test [5]: qHTS assay to test for compound auto fluorescence at 535 nm (green) in HepG2 cells (AID 720675). Also: potency is read from the fitted curve at half-maximal effect.
The nature of test [6]: qHTS assay to test for compound auto fluorescence at 460 nm (blue) in HEK293 cells (AID 720678). Also: potency is read from the fitted curve at half-maximal effect. The essentials: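 Intrinsic compound fluorescence is recorded in live HEK293 cultures after overnight incubation at 37C, 5% CO2, using excitation 405 nm and emission 460 nm. Values are referenced to triamterene.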
The nature of test [7]: qHTS assay to test for compound auto fluorescence at 590 nm (red) in HEK293 cells (AID 720679). In a few lines: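 Red autofluorescence, HEK293 cells: 2,000 cells/well; attach 4-5 hr 37C; add 23 nL cpd or DMSO; incubate o/n 37C 5% CO2; read Ex540/Em590; Rose Bengal sodium reference.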
A short description of test [8]: qHTS assay to test for compound auto fluorescence at 535 nm (green) in HEK293 cells (AID 720680). Also: potency is read from the fitted curve at half-maximal effect.
Test [9] in a line: qHTS assay to test for compound auto fluorescence at 460 nm (blue) in HEK293 cell free culture (AID 720681). Also: potency is read from the fitted curve at half-maximal effect. In a few lines:
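Test compounds were pinned into cell-free culture medium (DMEM with 10% FBS) and fluorescence was read directly at Ex/Em 405/460 nm. Signals were expressed as fluorescence equivalents of triamterene, with DMSO vehicle as control.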

The nature of test [10]: qHTS assay to test for compound auto fluorescence at 535 nm (green) in HEK293 cell free culture (AID 720682). Also: potency is read from the fitted curve at half-maximal effect. In a few lines: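 No cells present: wells hold DMEM supplemented with 10% FBS, into which compound or vehicle is pinned. Green emission is then recorded (485 nm excitation, 535 nm emission) and scaled to fluorescein.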
Test [11] can be described thus: qHTS assay to test for compound auto fluorescence at 590 nm (red) in HEK293 cell free culture (AID 720683). The essentials:
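Tox21 10K library compounds were pinned into cell-free DMEM with 10% FBS and fluorescence was read at excitation 540 nm. Activity is expressed as Rose Bengal sodium equivalency.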

A short description of test [12]: qHTS assay to test for compound auto fluorescence at 590 nm (red) in HepG2 cell free culture (AID 720684). In a few lines: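 Red fluorescence (540 nm excitation, 590 nm emission) was measured after compound transfer into cell-free MEM supplemented with 10% FBS. Values are equivalencies against Rose Bengal sodium.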
Test [13] in a line: qHTS assay to test for compound auto fluorescence at 460 nm (blue) in HepG2 cell free culture (AID 720685). Also: potency is read from the fitted curve at half-maximal effect. In a few lines:
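Compound (23 nL) or DMSO pinned into cell-free MEM with 10% FBS; blue fluorescence read at 405/460 nm excitation/emission, expressed as auto-fluorescence equivalency to triamterene.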

Test [14] is described as follows: qHTS assay to test for compound auto fluorescence at 535 nm (green) in HepG2 cell free culture (AID 720686). Also: potency is read from the fitted curve at half-maximal effect.
Test [15] in a line: qHTS assay to test for compound auto fluorescence at 460 nm (blue) in HepG2 cells (AID 720687). Also: potency is read from the fitted curve at half-maximal effect. In a few lines: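 Cells (2,000/well in MEM with 10% FBS) attached overnight at 37 C, then were exposed to compound or DMSO for 1 hr at 37 C, 5% CO2. Fluorescence read at Ex/Em 405/460 nm, expressed as triamterene-equivalent signal.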
The nature of test [16]: qHTS assay for small molecule agonists of the p53 signaling pathway - cell viability (AID 651633; calls by dose curve;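 also: p53RE-bla HCT reporter cells with a stable beta-lactamase p53 reporter; nearly all actives have a fitted effect of over 30% in size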). The essentials:
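p53RE-bla cells, seeded at 4,000 per well and rested 5 h at 37 C/5% CO2, received compounds in DMSO for 16 h at 37 C. CellTiter-Glo was then added, and luminescence was read after 30 min at room temperature to gauge cytotoxicity.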

Test [17] in a line: qHTS assay for small molecule disruptors of the mitochondrial membrane potential (AID 720635). Also: potency is read from the fitted curve at half-maximal effect. In a few lines: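 HepG2 cells (2,000/well) attached overnight at 37C, then took compound for 1 hr at 37C, 5% CO2. Mito-MPS dye was added for 30 min; fluorescence was read at 490/535 nm (monomers) and 540/590 nm (aggregates).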
Test [18] is described as follows: qHTS assay to test for compound auto fluorescence at 590 nm (red) in HepG2 cells (AID 720674). The essentials: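 Rose Bengal sodium served as the red fluorophore standard. HepG2 monolayers (overnight attachment, MEM with 10% FBS) were exposed to test compounds for 1 hr at 37 C and read at Ex 540/Em 590 nm.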
The target of test [19] is Glucocorticoid receptor (Homo sapiens) (UniProt P04150). Kind of test: qHTS assay to identify small molecule agonists of the glucocorticoid receptor (GR) signaling pathway (AID 720691; active = well fitted activation curve with a large enough effect in the signal ratio in the repeat runs, not every such curve was filed as active; the % refers to the signal ratio; also: potency is read from the fitted curve at half-maximal effect). Conditions: GR-bla HeLa, beta-lactamase reporter ratio, 18 h; activation: at 62.4 µM (top of the series). The essentials: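 Agonist mode in a HeLa line carrying a GRE-controlled beta-lactamase reporter. Compounds act for 18 h at 37 C before a 2 h room-temperature FRET substrate step and fluorescence reading.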

Values joined by “and” are separate entries in the source; they are usually repeats but may differ in a detail not shown here. Equal entries are not always repeated. Results filed as inconclusive are left out. Active and inactive are the calls of the source. Unless noted, calls follow the shape of the dose curve; as a rule, active = well fitted curve in the direction sought with a large enough effect in the repeat runs; inconclusive = weak or mixed curves; inactive = no such curve, though single readings can be large; an effect the other way counts as inactive or inconclusive.
Tags tell the direction and shape of the fitted curve or compound fluorescence and quenching.

Sequence of Glucocorticoid receptor (Homo sapiens) (P04150 whole entry, looked up): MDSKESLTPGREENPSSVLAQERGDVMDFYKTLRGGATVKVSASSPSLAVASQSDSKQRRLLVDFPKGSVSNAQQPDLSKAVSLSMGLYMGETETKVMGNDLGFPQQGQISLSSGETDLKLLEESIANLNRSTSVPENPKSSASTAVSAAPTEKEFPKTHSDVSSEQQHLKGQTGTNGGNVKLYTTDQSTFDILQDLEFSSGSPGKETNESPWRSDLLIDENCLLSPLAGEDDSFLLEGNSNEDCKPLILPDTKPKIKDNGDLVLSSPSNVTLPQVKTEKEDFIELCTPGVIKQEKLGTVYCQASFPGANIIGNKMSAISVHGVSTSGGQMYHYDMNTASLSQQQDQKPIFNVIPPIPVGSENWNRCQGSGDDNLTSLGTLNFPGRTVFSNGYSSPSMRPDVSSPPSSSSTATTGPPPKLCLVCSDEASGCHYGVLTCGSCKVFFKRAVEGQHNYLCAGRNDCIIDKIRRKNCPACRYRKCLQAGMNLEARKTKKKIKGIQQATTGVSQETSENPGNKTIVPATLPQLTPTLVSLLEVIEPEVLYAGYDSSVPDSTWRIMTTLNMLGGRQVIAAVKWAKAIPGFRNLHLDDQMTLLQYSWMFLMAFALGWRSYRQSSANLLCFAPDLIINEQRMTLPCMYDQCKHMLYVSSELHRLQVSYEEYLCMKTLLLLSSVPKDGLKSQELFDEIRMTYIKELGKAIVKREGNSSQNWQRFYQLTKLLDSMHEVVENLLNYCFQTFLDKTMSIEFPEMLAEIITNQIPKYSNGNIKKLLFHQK

For `CC(COC(=O)c1ccccc1)OC(=O)c1ccccc1` (stereo not drawn), the Potency result in [1], in test [2], in [3], in test [4], in test [5] and in [6] was “inactive” in each case. Besides, the Potency entry in test [7], in [8], in test [9], in test [10], in test [11] and in test [12] was “inactive” each time. Moreover, the Potency result in test [13], in [14] and in test [15] was “inactive” in each case.

For the compound `C=CCCCCCCC=C`, the Potency entry in test [1], in [16], in test [3], in test [4], in test [17] and in test [18] was “inactive” in each case. For the same compound, the Potency entry in test [5], in [6], in test [8], in test [9], in [10] and in test [11] was “inactive” in each case. In addition, the Potency entry in test [12], in test [13], in [14] and in test [15] was “inactive” throughout.

In the case of `Nc1ccc2cc3ccc(N)cc3nc2c1`, the Potency is 3.35 µM (active) and 3.06 µM (active) in [1]; 2.66 µM (active) and 1.22 µM (active) in test [17]; 12.6 µM (active) in test [5]; 12.6 µM [fluorescent] (active) in test [6]; 11.2 µM [fluorescent] (active) in [8]; 11.2 µM (active) in test [9]. Also, the Potency in test [10] was 11.2 µM [fluorescent] (active); in [13], 11.2 µM [fluorescent] (active); in test [14], 11.2 µM [fluorescent] (active) and 7.08 µM [fluorescent] (active); in test [15], 12.6 µM [fluorescent] (active); in test [19], 6.16 µM (active). For the same compound, the Potency result in test [2], in [16], in test [4], in [18], in test [7] and in test [11] was “inactive” each time. Also, in [12], the Potency entry is “inactive”.

Turning to `O=C(O)c1cccc(Cl)n1`, the Potency result in [1], in test [2], in test [3], in test [17], in test [5] and in [6] was “inactive” each time. Besides, the Potency entry in [8], in [9], in test [10], in test [11], in [12] and in test [13] was “inactive” each time. The Potency entry in test [14] and in test [15] was “inactive” in each case.

Regarding `CNC(=O)c1cc(Oc2ccc(NC(=O)Nc3ccc(Cl)c(C(F)(F)F)c3)cc2)ccn1`, the Potency was 5.96 µM (active) in test [1], 16.8 µM (active) in [3] and 880 nM (active) in [17]. In addition, the Potency entry in test [2], in test [18], in test [5], in test [6], in test [7] and in test [8] was “inactive” each time. The Potency result in test [9], in test [10], in [11], in test [12], in test [13] and in test [14] was “inactive” each time. The Potency result in test [15] is “inactive”.

As to `CCN(CC)CCNc1ccc(CO)c2sc3ccccc3c(=O)c12`, the Potency in test [1] is 5.96 µM (active); in test [3] it was 23.7 µM (active); in test [19], 19 µM (active). Also, the Potency result in test [2], in [4], in test [5], in test [6], in test [7] and in test [8] was “inactive” in each case. The Potency entry in test [9], in [10], in test [11], in test [12], in test [13] and in test [14] was “inactive” in each case. In addition, the Potency result in test [15] was “inactive”.

With `COc1ccccc1OCCNCC(O)COc1cccc2[nH]c3ccccc3c12` (stereo not drawn), the Potency result in test [2], in test [16], in [3], in [4], in test [18] and in [5] was “inactive” throughout. For the same compound, the Potency result in test [6], in test [7], in [8], in test [9], in test [10] and in [11] was “inactive” in each case. Further, the Potency result in test [12], in test [13], in test [14], in test [15] and in test [19] was “inactive” each time. Also, the Potency in test [17] is 23700 nM (active).
